# Mtb UGM inh = Mtb UDP-galactopyranose mutase inhibition; inhibition, % at 10 µM; purified UGM, fluorescence polarization probe displacement; P9WIQ1; actives 0.06% (n = 320,000); AID 504406; in the data active means inhibition above about 10%, passing the limit was not always enough
# GDH-TPI inh = GDH-TPI coupled enzyme inhibition counter-screen. GDH-TPI coupled enzyme counterscreen, NADH absorbance. inhibition, % at 4.8 µM. actives 1.2% (n = 360,000); in the data active means inhibition above about 30%
# Mtb FBA inh = inhibitors of M. tuberculosis fructose-bisphosphate aldolase; P9WQA3; purified M. tuberculosis FBA, fluorescence read-out; inhibition, % at 1 µM; actives 2.3% (n = 360,000); AID 588726; in the data active means inhibition above about 27%
# Target sequence (P9WQA3 whole entry, looked up): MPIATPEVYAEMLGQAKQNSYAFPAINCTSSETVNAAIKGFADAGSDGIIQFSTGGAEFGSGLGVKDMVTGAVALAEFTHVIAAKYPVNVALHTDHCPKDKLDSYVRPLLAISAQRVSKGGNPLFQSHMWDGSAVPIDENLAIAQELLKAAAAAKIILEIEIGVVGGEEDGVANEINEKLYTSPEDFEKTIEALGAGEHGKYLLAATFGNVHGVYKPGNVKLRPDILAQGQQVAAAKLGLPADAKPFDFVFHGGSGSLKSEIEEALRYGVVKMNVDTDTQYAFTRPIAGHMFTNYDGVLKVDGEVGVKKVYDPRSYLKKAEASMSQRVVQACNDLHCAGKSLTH
# Mtb betalactam = beta-lactam sensitization of Mtb H37Rv. M. tuberculosis H37Rv growth with meropenem, percent inhibition. inhibition, % at 25 µM. actives 0.27% (n = 330,000). AID 434955; call rule not given here;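 further: growth measured after seven days incubation then overnight dye step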
# Rv3671c inh = inhibits the M. tuberculosis serine protease Rv3671c; actives 0.048% (n = 320,000); inhibition, % at 5.96 µM; P9WHR9; in the data active means inhibition above about 38%;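 further: extracellular domain of Rv3671c used as enzyme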
# FadD28 binding = inhibitors of Mycobacterium tuberculosis FadD28 bisubstrate binding; FadD28 bisubstrate probe binding, fluorescence polarization; inhibition, % at 12.5 µM; actives 0.22% (n = 360,000); in the data active means inhibition above about 8.5%, passing the limit was not always enough
# A number is an active result; - = inactive; ? = inconclusive; . = no result shown; + = active, no number. In the library only some 3.7% were active in any assay of this set; here they are far more common.
SMILES,Mtb UGM inh,GDH-TPI inh,Mtb FBA inh,Mtb betalactam,Rv3671c inh,FadD28 binding
CN1CCN(c2nc(Nc3ccc(F)cc3)nc(Nc3ccc(F)cc3)n2)CC1,-,-,-,-,-,-
O=C(c1ccccc1)c1ccc(N2CCCC2)cc1,-,-,-,-,-,-
c1ccc2c(N3CCCCC3)nc(N3CCOCC3)nc2c1,-,-,-,-,-,-
CC1CCCCN1C(=O)COc1ccc2ccc(=O)oc2c1 (stereo not drawn),-,-,-,-,-,-
CC1=C(C(=O)N(C)C)CC(CC(=O)NCCN2CCOCC2)C(=O)N1Cc1ccc(F)cc1 (stereo not drawn),.,-,-,.,.,-
CCN(C(=O)CN1C(=O)S/C(=C\c2ccc(F)cc2)C1=O)C1CCS(=O)(=O)C1 (stereo not drawn),-,36.2,-,-,-,-
O=C(NCCN1C(=O)S/C(=C\c2ccc(F)cc2)C1=O)c1cccc(S(=O)(=O)N2CCOCC2)c1,-,36.4,-,-,-,-
Nc1nnc(CC(=O)N/N=C/c2ccc(-c3ccccc3Cl)o2)s1,-,39,-,-,-,-
CC(C)(C)C(=O)Nc1sc(-c2ccccc2)cc1C(=O)O,-,-,-,-,-,-
Cc1cc(F)ccc1C(O)c1ncc(-c2cccc(F)c2)[nH]1 (stereo not drawn),.,-,-,.,.,-
COc1ccc2oc3ccc(OC)cc3c(=O)c2c1,-,-,48.7,-,-,-
CC(C)NC(=O)c1cc(C2CCCCN2C(=O)c2ccc(C(C)C)cc2)on1 (stereo not drawn),.,-,-,.,.,-
CCCOc1ccc(-c2nc(C#N)c(NCC3CCCO3)o2)cc1 (stereo not drawn),-,-,121,-,-,-
COCCn1c(=O)[nH]c2cc(C(=O)OC)ccc2c1=O,-,-,-,-,-,-
O=C1CC(C(=O)Nc2ccc(Cl)cc2)S/C(=N\N=C\c2ccco2)N1 (stereo not drawn),-,56,-,-,-,-
O=C(COc1ccc2c(-c3ccccc3)cc(=O)oc2c1)NCCCN1CCOCC1,-,-,-,-,-,-
CC(C)NC(=O)Cn1c(SCC(=O)N2CCc3ccccc3C2)nc2ccccc21,-,-,-,-,-,-
Cc1ccc(NC(=O)CN(C)C(=O)COc2cccc3ccc(C)nc23)cc1,-,-,-,-,-,-
COc1cc(/C=C2\SC(=O)NC2=O)ccc1Oc1ccc([N+](=O)[O-])cn1,-,35.9,-,-,-,-
Cn1c(CC(=O)NNC(=O)c2ccc(Cl)nc2)nc2ccccc21,-,-,-,-,-,-
N#Cc1ccc(C(=O)OCC(=O)N2CCN(C(=O)c3ccco3)CC2)cc1,-,-,-,-,-,-
CCc1nc2c(OCCOC)cccn2c1N(C)C(=O)c1ccco1,.,-,-,.,.,-
CCOC(=O)N1CCC(NC(=O)c2ccc3c(c2)N(C)CCS3)CC1,-,-,114,-,-,-
COc1cc(C(C)=O)ccc1OCC(=O)OC(C)C(=O)c1ccc(F)cc1 (stereo not drawn),-,-,-,-,-,-
Oc1ccc(C=NNC(=S)Nc2ccccc2)nc1,.,54,-,.,.,-
SMILES,Mtb UGM inh,GDH-TPI inh,Mtb FBA inh,Mtb betalactam,Rv3671c inh,FadD28 binding
O=C(Oc1c(-c2ccccc2)oc2ccccc2c1=O)c1ccccc1,-,-,-,-,-,-
CCCCNc1c(-c2ccc(SC(C)CC)c(OC)c2)nc2ccc(Cl)cn12 (stereo not drawn),-,-,-,-,-,-
C/C(=N\Nc1nc(C)cc(C)n1)c1ccc(C)o1,-,32,-,-,-,-
Cc1cccc(C2C3=C(Nc4[nH]n(-c5ccccc5)c(=O)c42)c2ccccc2C3=O)c1 (stereo not drawn),.,-,-,.,.,22
Cn1c2ccccc2c2cc(/C=N/NC(=O)c3ccc(N)cc3)ccc21,-,35.9,-,-,-,-
COCCCn1c(=NC(=O)c2ccncc2)c(C#N)cc2c(=O)n3cccc(C)c3nc21,?,-,+,-,-,-
Cc1ccc(-c2nc3ncccc3o2)cc1N,-,-,-,-,-,-
Nc1ccc(-c2c3ccc(=O)cc-3oc3cc(O)ccc23)cc1C(=O)O,45.4,-,-,-,-,-
O=C1CC(C(=O)Nc2ccc(Br)cc2)S/C(=N\N=C\c2ccco2)N1 (stereo not drawn),-,52,-,-,-,?
O=C(NCC1CCCO1)c1cccc2c1C(=O)c1ccc(N3CCC(Cc4ccccc4)CC3)cc1S2(=O)=O (stereo not drawn),19,-,-,-,-,-
Cc1ccc(S(=O)(=O)N2CCN(c3ccccc3)CC2)s1,-,-,-,-,-,-
Cc1cc2nc(-c3ccc(SCC(=O)Nc4ccc(S(=O)(=O)N5CCCC5)cc4)nc3)[nH]c2cc1C,-,38.3,-,-,-,-
O=C(COc1cccnc1[N+](=O)[O-])N1CCN(S(=O)(=O)c2ccccc2)CC1,-,-,-,-,-,-
CC1ON=C(c2cccc3ccccc23)N(C)C1=O (stereo not drawn),.,-,-,.,.,-
O=C(c1cc(N2CCOCC2)c(F)cc1[N+](=O)[O-])N1CCOCC1,-,-,51.3,-,-,-
COc1cccc(C2c3[nH]c4ccccc4c3C[C@H]3C(=O)N(c4ccccc4C(=O)N4CCC(C(=O)O)CC4)C(=O)N23)c1 (stereo partly drawn),-,-,-,-,-,-
CN1OC[C@@H]2CN(Cc3ccccc3)[C@H](c3cccc(-c4ccccc4)c3)C[C@@H]21,.,-,-,.,.,-
Cc1c(CCCl)c(Cl)n2c(nc3ccccc32)c1C#N,.,-,-,.,.,-
O=C(Nc1nc2ccc(S(=O)(=O)N3CCCC3)cc2s1)c1ccco1,-,39,-,-,-,-
O=C(NCC1CCCO1)c1ccc2c(c1)N(Cc1ccc(F)cc1)CCS2 (stereo not drawn),-,-,119,-,-,-
C=CCNc1nnc(-c2ccncc2)s1,-,-,181.0,-,-,-
CCCc1cc(=O)oc2c3c(cc(OCC(=O)NCc4ccncc4)c12)OC(C)(C)CC3,-,-,+,-,-,-
O=C(NCC1CCCO1)c1ccc2c(c1)N(Cc1ccc(F)cc1Cl)C(=O)CS2 (stereo not drawn),-,-,-,-,-,-
COc1cc(/C=N/Nc2nc(N3CCCC3)nc(N3CCCC3)n2)ccc1O,-,35,-,.,-,-
O=S(=O)(Nc1ccccc1)c1ccc(-c2cnc(C3CC3)o2)cc1,-,-,-,-,-,-
SMILES,Mtb UGM inh,GDH-TPI inh,Mtb FBA inh,Mtb betalactam,Rv3671c inh,FadD28 binding
CCCC(=O)Nc1cccc(-c2cn3cccnc3n2)c1,-,-,189,-,-,-
Nc1nc(=S)c2ncn(C3CCCCC3)c2[nH]1,.,30.7,-,.,.,.
Oc1ccc(C[C@H]2CNC(=S)N2CC2CCCN2C[C@H](Cc2ccccc2)N2C[C@H](Cc3ccc(O)cc3)N(CCc3ccccc3)C2=S)cc1 (stereo partly drawn),.,34,-,.,.,-
CCCn1nc([N+](=O)[O-])c(C(C#N)c2nc3ccccc3o2)c(Cl)c1=O (stereo not drawn),-,-,-,-,-,15.1
Cc1ccc(-c2cc(C(F)F)n3ncc(C(=O)N4CCc5ccccc54)c3n2)cc1,-,-,-,-,-,-
O=C(Nc1ccc(Oc2ccccc2)cc1)c1csc(COCCO)n1,.,-,-,.,.,-
CC(=O)Nc1cc(-c2ccc(N(C)C)cc2)cn2c(-c3ccc(F)c(Cl)c3)cnc12,.,-,-,.,.,-
CC(=NCc1cccc(Cl)c1)c1nc(-c2ccco2)oc1O,-,34,-,-,-,-
COc1ccccc1C(=O)Oc1ccc2c(c1)O/C(=C\c1ccncc1)C2=O,-,-,-,-,-,-
C[C@]12c3[nH]c4cc(-c5ccco5)ccc4c3CCN1C(=O)[C@@H](CC(=O)NCC13CC4CC(CC(C4)C1)C3)C[C@@H]2C(=O)N1CCOCC1,.,-,-,.,.,-

# Source: PubChem (several laboratories)
